# Out of some 52,000 compounds screened, about 4,300 (8.3%) were called active. Cut-off read from the data, not from the text of the source: active = survival mostly below about 52% (no sharp cut-off); inactive = mostly above about 56%. Many of the other results were omitted from the sample, so actives are more common in it than they were.
# Test system: DeltatarO mutant
# Assay: S. aureus survival, RN4220 and DeltatarO strains – OD600, teichoic acid synthesis inhibitors, primary screen (AID 463173)
# Settings: S. aureus RN4220 wild type/DeltatarO growth, OD600, 18 h, stronger effect = lower value, screened at 18.75 µg/mL (by protocol)
row,SMILES,survival
1,O=C(Nc1cccc(C(F)(F)F)c1)Nc1nnc(N2CCCCC2)s1,82% (inactive)
2,CC(C)=CC(=O)Nc1nnc(Cc2ccccc2)s1,55% (inactive)
3,Cc1cccc(C)c1NC(=O)C(c1ccccc1)N(Cc1ccco1)C(=O)Cn1nnc2ccccc21 (stereo not given),74% (inactive)
4,CC1=Nc2cc(C(=O)NCc3ccccc3Cl)ccc2Sc2c(C)ccc(C)c21,79% (inactive)
5,Cc1cc2c(cc1S(=O)(=O)N(CCN(C)C)Cc1ccco1)OCC(=O)N2,98% (inactive)
6,COc1cc(OC)c(NS(=O)(=O)c2cc(-c3cnc(C)o3)ccc2OC)cc1Cl,67% (inactive)
7,COc1cccc(Cn2nnc3c(=O)[nH]c(C4CCCN(C(=O)c5ccccc5Cl)C4)nc32)c1 (stereo not given),80% (inactive)
8,O=C(CSc1nc(-c2ccc(F)cc2)[nH]c1-c1ccc(F)cc1)Nc1ccc2c(c1)OCCO2,76% (inactive)
9,Cc1ccc(S(=O)(=O)NCCSc2nnnn2-c2ccc(Cl)c(C(=O)O)c2)cc1,138% (inactive)
10,CCOc1ccc(-c2nnc(SCC(=O)Nc3cccc(OC)c3)nc2-c2ccc(OCC)cc2)cc1,0% (active)
11,Cc1ccccc1OCC(=O)Nc1ccccc1C(=O)OCc1cc(=O)n2c(C)csc2n1,94% (inactive)
12,CCOC(=O)c1c(NC(=O)CS(=O)(=O)c2ccc(C)cc2)sc2c1CCCCC2,66% (inactive)
13,COC(=O)CSc1nc(-c2ccc(F)cc2)cc(C(F)(F)F)n1,126% (inactive)
14,COCCCNC(=O)c1sc2ncccc2c1-n1cccc1,75% (inactive)
15,COc1ccc(-c2nc3sc(CCNC(=O)Cc4ccc(F)cc4)c(C)n3n2)cc1,94% (inactive)
16,COc1ccc(C)cc1NC(=O)CC1NCCNC1=O (stereo not given),76% (active)
17,Cc1ccc(C(=O)c2cn(CC(=O)NCc3ccccc3)c3nc(C)ccc3c2=O)cc1,95% (inactive)
18,CCCNC(=O)c1cnc2sc(N3CCCCCC3)nn2c1=O,78% (inactive)
19,COc1ccccc1NC(=O)c1cc2c(-c3ccccc3)nn(-c3ccccc3)c2s1,89% (inactive)
20,Cc1ccc2occ(CC(=O)N(Cc3ccc(C(C)C)cc3)C3CCS(=O)(=O)C3)c2c1 (stereo not given),66% (inactive)
21,c1ccc(CNc2nc3ccccc3c3nc(-c4ccccc4)nn23)cc1,54% (inactive)
22,CCN(C(=O)Cc1nc(-c2ccc(OC)cc2)no1)c1cccc(Cl)c1,83% (inactive)

row,SMILES,survival
1,CCc1cc(=O)[nH]c(SCc2nc(-c3cccc(Cl)c3)no2)n1,49% (inactive)
2,CNC(=O)C1CCN(C(=O)N2CC(C)Oc3ccc(Cl)cc32)CC1 (stereo not given),59% (inactive)
3,Cc1cc(C)cc(OCCOCCn2c(-c3ccc(Cl)cc3)nc3ccccc3c2=O)c1,43% (active)
4,COc1ccc(-c2cc3ncc(C(=O)c4cc([N+](=O)[O-])ccc4O)cn3n2)cc1,33% (active)
5,COc1ccc(NC(=O)c2c(NC(=O)Cc3ccccc3)sc3c2CCCC3)cc1,124% (inactive)
6,COc1ccc(-c2noc(C3CC(=O)N(c4ccccc4)C3)n2)c(OC)c1 (stereo not given),101% (inactive)
7,O=C(Nc1c(C(=O)N2CCN(c3ccc(F)cc3)CC2)oc2ccccc12)c1c(F)cccc1F,95% (inactive)
8,Cc1ccc(CN2CCCn3nc(C(=O)NC(C)C)cc3C2=O)cc1,0% (active)
9,CCc1ccc(C(=O)CC2(O)C(=O)N(Cc3ccc(C)cc3)c3ccccc32)cc1 (stereo not given),57% (inactive)
10,CCCCSc1nnc2c(n1)OC(c1ccc(Br)s1)N(C(C)=O)c1ccccc1-2 (stereo not given),47% (inactive)
11,O=C(NC1CCCC1)c1ccc(CSc2nc3cccnc3n2Cc2ccc(F)cc2)cc1,63% (inactive)
12,CCCc1c(O)nc(SCC(=O)N2CCCCC2)[nH]c1=O,69% (inactive)
13,Cc1cccc(C)c1NC(=O)CCC(=O)O,76% (inactive)
14,O=C(CN1C(=O)COc2ccc(S(=O)(=O)N3CCOCC3)cc21)N1CCN(c2ccc(F)cc2)CC1,99% (inactive)
15,CC1CCCCN1CC(=O)N1CCCc2c1c(=O)oc1ccc(OCc3ccccc3)cc21 (stereo not given),77% (inactive)
16,COc1ccc(Cl)cc1C(=O)Nc1ccc2oc(-c3ccc(C(C)(C)C)cc3)nc2c1,82% (inactive)
17,COc1ccc(CNC(=O)CCCCCn2c(=O)[nH]c3ccccc3c2=O)cc1,86% (inactive)
18,C=CCc1cccc2cc(-c3nc4ccc(C)cc4[nH]3)c(=O)oc12,0% (active)
19,CCc1cccc(NC(=O)c2c(C)oc3ncnc(N4CCCCC4)c23)c1,54% (inactive)
20,CCSc1nc(-c2cccc(Cl)c2)nc2c1Cc1c(CO)cnc(C)c1O2,116% (inactive)
21,Cc1cccc(NCc2nc3ccccc3n2CCOc2ccccc2C)c1,3% (active)
22,COc1cccc(OC)c1C(=O)Nc1ccc2c(c1)N(C(C)=O)CCC2,78% (inactive)

row,SMILES,survival
1,COc1ccc(NC(=O)CCCSc2nc(-c3ccco3)cc(C(F)(F)F)n2)cc1,55% (inactive)
2,O=C(O)c1ccc(N=NN2CCCCC2)cc1,75% (inactive)
3,O=C(CCCc1ccccc1)NC1CC(=O)N(c2cccc(F)c2)C1 (stereo not given),120% (inactive)
4,COc1ccc(Nc2nc(N)nc(CSc3nc4ccccc4s3)n2)cc1,21% (active)
5,CC(NC(=O)c1ccc2c(c1)N(Cc1cccc(F)c1)C(=O)c1ccccc1S2)c1ccccc1 (stereo not given),89% (inactive)
6,CCOc1ccccc1N1CCN(S(=O)(=O)c2ccc(C3CCCCC3)cc2)CC1,50% (inactive)
7,CSc1ncc(C(=O)Nc2ccccc2C(F)(F)F)c(-c2ccccc2)n1,117% (inactive)
8,CS(=O)(=O)N1CCc2cc(C(=O)NCc3ccccc3)ccc21,81% (inactive)
9,Cc1cc2ncn(CCC(=O)NC(C)(C)C)c2cc1C,95% (inactive)
10,CCc1nn(Cc2c(C)cc(C)cc2C)c(=O)c2cc3cc(C)ccc3n12,88% (inactive)
11,Cc1cccc(C(=O)Nc2sc3c(c2C(=O)O)CCCC3)c1,23% (active)
12,Clc1ccccc1Cn1c(-c2cccs2)nc2ccccc21,11% (active)
13,CCC(=O)N1CCc2cc(Br)cc(S(=O)(=O)NCCc3ccccc3Cl)c21,39% (active)
14,C[N+](C)(C)CCNC(=O)c1ccc(/C=N/O)nc1,81% (inactive)
15,O=C(Cc1ccc(F)cc1)N1CCC(c2nc3c(nnn3Cc3ccc(Cl)cc3)c(=O)[nH]2)CC1,27% (active)
16,CC(=O)Nc1ccc(NC(=O)c2c(C)nn(-c3ccccc3)c2-n2cccc2)cc1,84% (inactive)
17,CN(c1ccccc1)S(=O)(=O)c1ccc(NC(=O)c2nc(S(C)(=O)=O)ncc2Cl)cc1,-1% (active)
18,Cc1ccc(NC(=O)CN2C(=O)C(C)(C)c3ccccc32)cc1,78% (inactive)
19,CCOc1ccccc1C(=O)Nc1cc(-c2nc3cccnc3s2)ccc1C,37% (active)
20,COc1ccc(CN(C(=O)Cc2coc3ccc(C)cc23)C2CCS(=O)(=O)C2)cc1 (stereo not given),67% (inactive)
21,CCCOC(=O)c1ccc(Nc2nc3ccccc3nc2-n2nc(C)cc2C)cc1,24% (active)
22,Cc1cc2n(n1)C(c1ccccc1)Nc1ccccc1-2 (stereo not given),93% (inactive)

row,SMILES,survival
1,Cc1ccccc1-c1noc(C(C)NC(=O)c2ccco2)n1 (stereo not given),79% (inactive)
2,CN(C)c1cccc(C(=O)Nc2nc3ccc(S(=O)(=O)N4CCCC4)cc3s2)c1,135% (inactive)
3,N#Cc1ccccc1NC(=O)CSc1ncn[nH]1,164% (inactive)
4,O=C(Nc1nc2c(F)cc(F)cc2s1)c1ccc2c(c1)OCCO2,85% (inactive)
5,CCOc1cc(CNCCSc2nnnn2C)ccc1OCc1ccc(Cl)cc1Cl,-6% (active)
6,COc1ccc(C2C(C(=O)Nc3ccc(C)cc3C)=C(C)Nc3nc(SCc4cccc(C)c4)nn32)c(OC)c1 (stereo not given),164% (inactive)
7,COc1ccc(-c2nc(C)c(CCNC(=O)C(=O)Nc3ccccc3OC)s2)cc1,89% (inactive)
8,CCSc1nc(=O)c2c(n1C)NC(=O)CC2c1ccc(O)cc1OC (stereo not given),57% (inactive)
9,COC(=O)c1cc2oc(C)cc2n1Cc1ccc(Br)cc1F,75% (inactive)
10,Cc1nn(C)c(C)c1S(=O)(=O)N(CC(=O)Nc1ccc(F)cc1F)c1ccc(C(C)C)cc1,94% (inactive)
11,Cc1nn(C)c2c1c(-c1ccccc1)cc(=O)n2C(C)C(=O)NCCc1ccc(Cl)cc1 (stereo not given),99% (inactive)
12,O=C(CN1CCN(c2ncccn2)CC1)N(Cc1ccccc1)c1ccc(F)cc1,78% (inactive)
13,O=C(O)c1c2c(nc3ccc(S(=O)(=O)N4CCC(C(=O)NCc5ccc(Cl)cc5)CC4)cc13)CCCC2,90% (inactive)
14,CCC1C=CCC2C(=O)N(CC(=O)NCCC3=CCCCC3)C(=O)C12 (stereo not given),73% (inactive)
15,CCCCCn1c(CNC(=O)c2ccc(F)cc2)nc2ccccc21,68% (inactive)
16,O=C(COc1ccc(Cl)cc1Cl)Nc1cccc2cccnc12,79% (inactive)
17,Cc1cccc(NC(=O)c2sc(-n3nc(C)c(CCC(C)C)c3C)nc2C)c1,53% (inactive)
18,COc1cccc(NC(=O)CN(CCc2ccccc2)S(=O)(=O)c2ccc(Cl)cc2)c1,52% (inactive)
19,O=C(Nc1ccc(Cl)c(Cl)c1)c1cc(S(=O)(=O)N2CCN(c3cccc(Cl)c3)CC2)ccc1F,68% (inactive)
